PubChem BioAssay AID720513 (Broad Institute, 2013)
The whole screen tested about 2,100 compounds, of which about 480 (23%) were called active. Roughly 5% stayed inconclusive and do not appear here.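 How the source made its calls: active means fitted curve reaches 40% activation at or below the top valid concentration, in every replicate test; inconclusive means replicate tests disagree on the call; inactive means the rest, including activity in the opposite direction.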 Only a sample is shown. Potency and affinity values are given separately.

Assay: PGC1a acetylation increase, cellular AlphaLISA – cell-based, cherry-picked samples, set 6, dose response (AID 720513);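 further: cells made to overexpress flag tagged PGC1a plus GCN5 acetyltransferase by viral infection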
Conditions: U2OS PGC1a acetylation AlphaLISA, overnight, 0 = neutral, -100 = inhibitor control; series mostly up to 19.5 µM; activation (acetylation increase): at the top concentration

Activation (acetylation increase), inactive:
CCNc1nc(Oc2ccc(C#N)cc2)cc(C(F)(F)F)n1 9.53%
CCOC(=O)C1=C(C)N=C2SC(C(=O)OC)=CC(=O)N2C1c1cccc(OC)c1 (stereo not given) 15.5%
COc1ccccc1C(=O)Oc1cc(N)n(S(=O)(=O)c2ccc(C)cc2)n1 14.8%
Cn1c(Cl)cnc1C1CC(=O)c2cc(Cl)ccc2O1 (stereo not given) -60.7%
Cc1noc(C)c1NC(=O)N(C)C[C@@H]1Oc2c(NS(=O)(=O)c3cn(C)cn3)cccc2C(=O)N([C@@H](C)CO)C[C@@H]1C -16.3%
CO[C@@H]1CN(C)C(=O)c2cc(NS(=O)(=O)c3ccc(Cl)cc3)ccc2OC[C@H](C)N(C)C[C@H]1C 24.4%
CC(C)C#Cc1ccc2c(c1)O[C@@H](CN(C)C(=O)C1CC1)[C@@H](C)CN([C@@H](C)CO)S2(=O)=O 6.72%
Cc1cccc(C)c1NC(=O)C(NC(=O)c1ccccn1)c1ccc([N+](=O)[O-])cc1 (stereo not given) 27.5%
CCOC(=O)C1=C(CS(=O)(=O)c2ccccc2)NC(=O)NC1c1ccc(O)c(OC)c1 (stereo not given) -9.06%
CCCCCC(=O)N1C[C@H](n2cc(-c3ccc(F)cc3)nn2)[C@@H](O)C[C@@H]1c1ccc(C)cc1 28.2%
CCOC(=O)CC1C(=O)NCCN1S(=O)(=O)c1ccc(C)cc1 (stereo not given) 3.45%
OC[C@@H]1[C@H](c2ccc(C#CC3CCCC3)cc2)[C@H]2CN(CCC(F)(F)F)CCCCN12 -98.6%
CO[C@H]1CN(C)C(=O)c2cc(NC(=O)NC(C)C)ccc2OC[C@H](C)N(Cc2ccc(-c3ccccn3)cc2)C[C@@H]1C -41%
CCCS(=O)(=O)N1CCCC(C(=O)NCCCOC(C)C)C1 (stereo not given) 7.83%
Cc1nnc(NC(=O)CSc2ncc(-c3ccccc3)[nH]2)s1 -29.7%
Cc1ccc(-c2nc(NC(=O)c3nn(C)cc3[N+](=O)[O-])sc2C)cc1 -105%
CO[C@H]1CN(C)C(=O)c2ccc(NS(=O)(=O)c3ccccc3)cc2OC[C@@H](C)N(C(=O)NC(C)C)C[C@@H]1C 3.81%
O=C(c1cc(Cl)ccc1Cl)N1CCc2ccccc21 17.3%
O=C(O)c1ccccc1C(=O)N1CCN(C(=O)c2ccccc2Cl)CC1 -22.8%
O=C(c1ccccc1Cl)N1CCNCC1 7.9%
C[C@H](CO)N1C[C@H](C)[C@@H](CN(C)Cc2cncnc2)Oc2cc(C#CC3CC3)ccc2S1(=O)=O 1.37%
O=C(COn1nnc2ccc(Cl)cc21)NC12CC3CC(CC(C3)C1)C2 9.47%
CC(C)(C)OC(=O)NCCc1nnc(SCc2ccc(Cl)cc2)o1 -3.74%
CCOc1ccccc1OCCn1nnc2ccccc21 12.5%
OC(CN1c2ccccc2Sc2ccccc21)Cn1nnc2ccccc21 (stereo not given) 16.8% [at 10 µM]
CN1C[C@H](C(=O)N[C@]2(C)O[C@@]3(O)[C@@H]4CCCN4C(=O)[C@H](Cc4ccccc4)N3C2=O)CC2c3cccc4[nH]cc(c34)C[C@H]21 (stereo not given in full) -13.6%
O=C(Nc1cccc(F)c1)N1C[C@@H]2N[C@H](C1)C2c1ccc(-c2ccc(F)cc2)cc1 (stereo not given in full) -61.4%
C[C@H](CO)N1C[C@H](C)[C@H](CN(C)S(C)(=O)=O)Oc2ncc(-c3cc4ccccc4o3)cc2C1=O 15.1% [at 18 µM]
CC(C)[C@H](NC(=O)NCc1cccs1)C(=O)O 11.6%
O=C(Nc1nc2ccccc2[nH]1)c1ccc(Cl)c(S(=O)(=O)N2CCCC2)c1 32%
CCOc1ccnc(OCC)c1Br 4.57%
C[C@@H]1CN([C@H](C)CO)C(=O)c2cc(NS(C)(=O)=O)ccc2O[C@@H]1CN(C)S(=O)(=O)c1ccc(Cl)cc1 24.6%
CCN1CCN(Cc2ccc(NC(=O)c3ccc(C)c(NC(=O)c4c[nH]c5cc(C(F)(F)F)ccc5c4=O)c3)cc2C(F)(F)F)CC1 -97.3%
Cc1ccccc1S(=O)(=O)NCC[C@@H]1CC[C@@H](NC(=O)C2CCOCC2)[C@H](CO)O1 -0.888%
COCCSc1ccccc1C(=O)Nc1cc(C)on1 -34.8%
Cn1nnnc1SC1CC(=O)N(c2ccccc2)C1=O (stereo not given) 31.9%
CN(C)C(=O)c1ccc(-c2ccc([C@@H]3[C@H]4CN(C(=O)CC5CC5)CC(=O)N4[C@H]3CO)cc2)cc1 8.08%
OC(c1ccc(Cl)cc1Cl)C(Cc1cccnc1)n1cncn1 (stereo not given) 20%
OC(c1cc(-c2ccc(Cl)cc2)nc2ccccc12)C1CCCCN1 (stereo not given) 34% [at 10 µM]
COc1ccc2c(c1)sc1nc(-c3ccccc3)cn12 31.5%
COc1ccc2c3c(n(C)c2c1)[C@H](CO)NCC31CCN(Cc2cc(F)ccc2F)CC1 35.2%
Cc1ccc(C(=O)NNC(=O)c2cccc(Br)c2)cc1 10.6%
Cc1ccccc1NC(=O)CC1c2ccccc2CC(C)(C)N1C (stereo not given) 22.8%
O=C(COc1ccccc1)N1CCN=C1SCc1ccccc1 104%
O=C1c2ccccc2-c2c1cccc2C(=O)N1CCN(C(=O)c2ccco2)CC1 -5.11%
Cc1cc(C)c2nc(N3CCCC(C(=O)N4CCC(C(N)=O)CC4)C3)sc2c1 (stereo not given) 12.2%
Cn1nc(-c2ccccc2F)c2cc(C(=O)N3CCN(C(=O)c4ccco4)CC3)sc21 32.2%
CN1CCN(C(=O)c2sc(=S)n(-c3ccccc3)c2N)CC1 8.38%
CCN1CCN(c2nnc(-c3ccccc3)c3ccccc23)CC1 11.4%
Cc1ccc(S(=O)(=O)N2CCN(C(=O)CSc3nc4ccccc4c(=O)[nH]3)CC2)c(C)c1 38.8% [at 10 µM]
Cc1cc(C)cc(C(=O)Nc2ccc3[nH]c(=O)[nH]c3c2)c1 1.98%
COc1cccc(N2CCN(c3ncnc4c3[nH]c3ccc(F)cc34)CC2C)c1 (stereo not given) -116%
C=CCOc1ccccc1CNc1ccc2[nH]c(=O)[nH]c2c1 0.715%
O=C(C[C@H]1C=C[C@H](NC(=O)Nc2ccc(C(F)(F)F)cc2)[C@@H](CO)O1)NCc1ccccn1 36.2%
O=C(Cc1ccccc1)N1N=C(c2ccncc2)CC1(O)C(F)(F)F (stereo not given) 18.2%
COc1ccc(S(=O)(=O)N2CCN(C(=O)c3cccs3)CC2)cc1OC 23.8%
CC(=O)c1cccc(-n2nnnc2SCC(=O)NNC(=O)C(C)C)c1 27.3%
C[C@H](CO)N1C[C@H](C)[C@H](CN(C)S(=O)(=O)c2ccc(F)cc2)Oc2ncc(-c3cccc(C(=O)N(C)C)c3)cc2C1=O 5.12%
Cc1nonc1NC(=O)CSc1nc(C2CCCCC2)nc2ccccc12 -21.9%
CC(C)(CO)CNc1ccn2nccc2n1 9.81%
Cc1cccc(C)c1NC(=O)CS(=O)CC(=O)Nc1ccc(F)cc1F (stereo not given) -14.8%
O=C(CSC1=NS(=O)(=O)c2ccccc2N1)Nc1ccc(F)cc1 -19.9%
O=C1C=CCCN1C(=O)/C=C/c1cccc(Br)c1 -88.3%
Cn1nnnc1Sc1ncnc2scc(-c3ccc(C#N)cc3)c12 -92.1%
COc1ccc2cc(CN(Cc3ccco3)C(c3nnnn3C3CCCCC3)C(C)C)c(=O)[nH]c2c1 (stereo not given) 8.69%
O=C(c1cccs1)N(Cc1ccccn1)Cc1ccco1 36.3%
COCCN(C(=O)COC(=O)Cc1cccc(OC)c1)c1c(N)n(Cc2ccccc2)c(=O)[nH]c1=O -0.707%
O=C1CCCc2ccccc2N1Cc1ccc(Cl)cc1Cl 33.4%
CCOC(=O)CSc1nnc(-c2ccc(OC)cc2)n1CC 37.5%
CCN(C(=O)CSc1nnc(-c2cccs2)n1N)c1c(N)n(Cc2ccccc2)c(=O)[nH]c1=O -1.94%
CC1(C)CC2(CCO1)OC(=O)CC2C(=O)Nc1cccc2ccccc12 (stereo not given) 2.06%
CO[C@H]1CN(C)C(=O)c2cc(NC(=O)c3ccccc3F)ccc2OC[C@@H](C)N(C(C)=O)C[C@@H]1C -15.3%
COc1ccc(C(=O)Nc2ccc3c4c(cccc24)CC3)cc1 3.87%
CCN(CC)c1ccc(NC(=O)c2ccc(NC(=O)C3CCCO3)cc2)c(C)c1 (stereo not given) 23.6%
CC(C)CNC(=O)c1coc(=O)c(Br)c1 8.17%
O=C(NCCN1CCOCC1)c1ccc(=O)oc1 6.38%
O=C(OCCCN1CCCCC1)c1ccc(O)cc1 31.7%
Cc1ccc(S(=O)(=O)N(C)c2ccc(OC(C)C(=O)N3CCCC3)cc2)cc1C (stereo not given) 27.2%
OC[C@@H]1[C@@H](c2ccc(C#CC3CCCC3)cc2)[C@H]2CN(CCC(F)(F)F)CCCCN12 -96.8%
C[C@@H]1CN([C@H](C)CO)C(=O)CCCn2cc(nn2)CO[C@@H]1CN(C)C(=O)Nc1cccc2ccccc12 17.8% [at 21 µM]
C[C@@H]1CN([C@@H](C)CO)C(=O)c2ccccc2-c2ccccc2CO[C@@H]1CN(C)C(=O)Nc1cccc(Cl)c1Cl 9.37%
C[C@H]1CN([C@@H](C)CO)C(=O)c2cccc(NC(=O)Nc3ccc(C(F)(F)F)cc3)c2O[C@H]1CN(C)C(=O)Nc1cccc2ccccc12 -76.5%
Cc1cc2c(c(/C=C/C(=O)c3ccccc3)c1)OC1(C=C2)Oc2ccccc2C(=O)N1C (stereo not given) -61.7%
N#Cc1c(N)c(C(=O)c2ccccc2)n2ccccc12 -23.1%
CC1(C)CC(=O)C=C(NCc2ccco2)C1 23.6%
CSc1n[nH]c(NCc2ccccc2)n1 32.7%
COC1(C)CN(Cc2ccccc2Br)[C@H](/C=C/c2ccccc2)[C@H](Cc2ccccc2)O1 (stereo not given in full) 8.05%
CCn1nccc1C(=O)Nc1ccccc1OC 15.2% [at 10 µM]
CCOc1ccccc1NC(=O)c1ccc2ccccc2c1 29.4%
C[C@@H]1CN([C@H](C)CO)C(=O)c2cc(C3=CCCCC3)cnc2O[C@@H]1CN(C)Cc1ccccc1 -36.1%
COc1ccc(C(CC(=O)Nc2ccccn2)N2Cc3ccccc3C2=O)cc1 (stereo not given) 22.9%
c1ccc(-c2cc(-c3ccccc3)n3ncnc3n2)cc1 9.55%
CC(C)NC(=O)Nc1ccc2c(c1)C(=O)N([C@@H](C)CO)C[C@H](C)[C@@H](CN(C)C(=O)CCC(F)(F)F)OCCCC[C@@H](C)O2 10.8%
C[C@H]1CN([C@@H](C)CO)S(=O)(=O)c2ccc(C#Cc3cccnc3)cc2O[C@@H]1CN(C)CC1CCOCC1 32.6%
COc1cc(NC(=O)NCc2ccco2)ccc1-c1ccc(NC(=O)NCc2ccco2)cc1OC -67.9%
